Bioassay records: PubChem, National Center for Advancing Translational Sciences (NCATS)
SARS PLP yeast – SARS-CoV PLP inhibition in yeast | AID 485353 | Potency, µM (highest dose often 32.9 µM), inactives show at the top dose activity, positive = growth rescue, actives largely listed as activators | 330,000 compounds, 0.19% hits | S. cerevisiae expressing SARS-CoV PLpro, growth rescue; calls by dose curve; also: 0% is about no effect; nearly all actives have a fitted effect of over 55% in size
HCV inhibitor – blocks hepatitis C virus | Huh7.5.1 HCVcc-Cre infection, luciferase reporter, 44 h | Potency, µM (titrated, usually from 41.8 µM), without a hit: at the top dose activity change, negative = inhibition, actives largely listed as inhibitors | 340,000 compounds, 3.4% hits | AID 651820; also: % is scaled to controls: 0 for no effect and ±100 for the full control effect
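Infectious HCV cell culture screen: compound-treated cells (1,000/well, pre-plated 4 h) are infected with HCVcc-Cre at roughly 0.5 moi and grown 44 h. Infection is quantified by luciferase signal after 15 min substrate incubation at room temperature.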
Pf growth 48h – P. falciparum growth inhibition at 48 hours (one generation); Potency, µM (top dose mostly 28.7 µM), for inactives: top-dose activity change, negative = inhibition, usual class: inhibitors; P. falciparum luciferase growth in erythrocytes, 48 h; 310,000 compounds, 5.9% hits; AID 504832; also: % is scaled to controls: 0 for no effect and ±100 for the full control effect
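Growth was read as firefly luciferase luminescence after a 48 h, 37 C, 5% CO2 exposure of compounds to reporter-bearing P. falciparum cultures (0.1% parasitemia, 2% hematocrit final) in Albumax-supplemented RPMI 1640.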
AMA1 RON2 block – AMA1-RON2 (P. falciparum) interaction inhibition. AlphaScreen AMA1-biotinylated RON2 peptide binding. Potency, µM (highest dose often 58.2 µM), inactives show at the highest dose activity change, negative = inhibition, actives largely listed as inhibitors. 360,000 compounds, 0.2% hits. AID 720542;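 also: 0% = vehicle wells and -100% = peptide control; nearly all actives have a fitted effect of over 45% in size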
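AMA1 (3D7) with his tag at 25 nM final met compounds first, then biotinylated RON2 peptide at 25 nM; detection used donor plus acceptor beads, 10 µg/mL apiece, read by AlphaScreen after 30 min at room temperature.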
NS1 function inh – blocks influenza NS1 protein function | Potency, µM (titrated, usually from 46.1 µM), for the others: top-dose activity, positive = more growth | 270,000 compounds, 0.4% hits; calls by dose curve; also: actives are rising curves; nearly all actives have a fitted effect of over 50% in size
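In this qHTS, NS1 from influenza A is expressed in budding yeast, where it slows growth. Cells are switched from glucose to 2% galactose medium (pH 6.0, -URA), treated with compound, and growth recovery is read at OD600.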
Pf growth 96h – P. falciparum growth inhibition at 96 hours | P. falciparum luciferase reporter growth, 96 h | Potency, µM (top dose mostly 28.7 µM), for inactives: top-dose activity change, negative = inhibition, actives largely listed as inhibitors | 320,000 compounds, 6.9% hits | AID 504834; also: % is scaled to controls: 0 for no effect and ±100 for the full control effect
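96 h incubation, 37 C, 5% CO2, of luciferase-reporter P. falciparum-infected RBCs (2% hematocrit, 0.05% parasitemia final) with test compounds; endpoint luminescence.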
Numbers without * were called inactive; ? = inconclusive; / = no result shown; [ ] = remark or other dose. Rows were chosen to be rich in hits. Some 12% of all compounds tested hit in one or more screens of this group. Unless noted, calls follow the shape of the dose curve; as a rule, active = well fitted curve in the direction sought with a large enough effect; inconclusive = small, poorly fitted or top-dose-only effect, or another doubt; inactive = no such curve, though single readings can be large; an effect the other way counts as inactive or inconclusive. Potency is read from the fitted curve at half-maximal effect.

SMILES	SARS PLP yeast	HCV inhibitor	Pf growth 48h	AMA1 RON2 block	NS1 function inh	Pf growth 96h
CCCn1c(SCc2ccccc2)nc2c1c(=O)[nH]c(=O)n2C	-3%	2%	-24%	-1%	-9%	/
O=C(NCCN1CCCC1)c1ccc(Cl)cc1	-1%	6%	17%	-2%	2%	110%
CC(CNC(=O)c1cccs1)c1ccc([N+](=O)[O-])cc1 (centres undefined)	-3%	-2%	?	1%	-8%	?
CN(C)[C@@H]1C(=O)C(C(N)=O)=C(O)[C@]2(O)C(=O)C3=C(O)c4c(O)ccc(Cl)c4[C@H](O)[C@H]3C[C@@H]12	/	/	6.7µM*	/	/	3.4µM*
CCOC(=O)c1c(S(=O)(=O)NCC(=O)Nc2cccc(C)c2)c(C)n(C)c1C	0%	10%	-25%	0%	14%	4.1µM*
COc1cc2c(cc1NC(=S)Nc1cccc(C)c1)oc1ccccc12	-6%	8.9µM*	40%	0%	3%	/
CC1=C(C(=O)Nc2cc(C(=O)N(C)Cc3ccccc3)ccc2C)SCCO1	12%	-5%	-12%	-9%	9%	-23%
O=C(CNS(=O)(=O)c1c(F)cccc1F)NC1CCCc2ccccc21 (centres undefined)	-1%	-6%	/	-3%	/	/
COCCn1c(SCC(=O)Nc2cccnc2Cl)nc2cc(Cl)ccc2c1=O	4%	?	?	12%	/	?
Oc1ccc2cc(Br)ccc2c1CN1CCCC1	-3%	-6%	?	36%	/	4.7µM*
CCCCCc1nnc(NC(=O)c2ccc(N3CCCC3=O)cc2)s1	2%	8%	9%	22%	/	4%
CNC(=S)Nc1cc2oc3ccccc3c2cc1OC	0%	11µM*	28%	0%	-26%	40%
Cc1ccc2nc(-c3ccc4c(c3)OCCO4)cn2c1	-3%	-10%	-89%	6%	-2%	67%
O=C(Nc1ccc(N2CCN(C(=O)c3ccccc3F)CC2)cc1)c1ncn[nH]1	4%	2%	-22%	48%	/	8%
Cc1cc(/C=C2\C(=O)NC(=O)N(Cc3ccccc3Cl)C2=O)c(C)n1-c1ccc(C(=O)O)cc1	0%	18%	7%	-3%	11%	1.9µM*
COc1ccc(C(=O)c2ccc3oc(-c4ccc(OC)cc4)c(C#CCCO)c3c2)cc1	/	?	/	7%	/	/
CCOc1cc2c(cc1OCC)-n1cccc1C(c1ccc(F)c(OC)c1)NC2 (centres undefined)	-1%	-17%	10µM*	-18%	10%	-1%
CCc1ccc2c(c1)C(=O)CCC2	/	22%	/	-8%	/	/
Cc1ccc(S(=O)(=O)N2CCC(n3nnc4cc(C)ccc43)CC2)cc1	18%	11%	?	8%	8%	?
CCC(=O)O[C@@H](OP(=O)(CCCCc1ccccc1)CC(=O)N1C[C@H](C2CCCCC2)C[C@H]1C(=O)O)C(C)C (some centres undefined)	/	/	-10%	/	/	5.4µM*
O=C(O)/C=C\C(=O)NCc1cccnc1	-3%	18%	19%	32%	-1%	2.6µM*
COCCN1C(=O)N(c2cccc(OC)c2)C(=O)C1CC(=O)Nc1cccc(F)c1 (centres undefined)	-10%	0%	-1%	-13%	5%	4.1µM*
COC(=O)C1=C(c2cccc(OCc3ccccc3)c2)C[C@@H]2CC[C@H]1N2C(=O)NCc1cc(C)oc1C(F)(F)F	0%	?	4.7µM*	-10%	/	?
Nc1cc(Cl)ccc1N1CCOCC1	-2%	-2%	13%	-6%	-1%	/
COc1cc(C(C(=O)Nc2c(C)cccc2C)N(C)C(=O)c2ccc(-n3cnnn3)cc2)ccc1O (centres undefined)	1%	-16%	?	-3%	-18%	-9%
SMILES	SARS PLP yeast	HCV inhibitor	Pf growth 48h	AMA1 RON2 block	NS1 function inh	Pf growth 96h
Cc1ccc2c(c1)nnn2C1CCN(S(=O)(=O)c2ccc(C(=O)N(C)C3CCCCC3)cc2)CC1	7%	13µM*	?	16%	-20%	?
O=c1[nH]c(NCc2ccccc2)nc2c1CCCC2	-8%	4%	13µM*	-5%	-6%	8.3µM*
COc1cc(OC)cc(-c2oc3cccnc3c2C#CCCO)c1	5%	7.1µM*	14%	18%	1%	?
CCOC(=O)C1=C(C)NC(SCC(N)=O)=C(C#N)C1c1cccs1 (centres undefined)	-3%	9%	?	-9%	12%	-11%
CC(C)c1ccccc1NC(=S)NC1CCCCC1	-2%	-6%	?	5%	-56%	4.7µM*
Nc1cc(Cl)ccc1N1CCCC1	-2%	6%	2.1µM*	0%	/	?
CCCNC(=O)N1CCN(Cc2ccco2)CC1	7%	9%	8%	-12%	-1%	8%
O=C(CCNS(=O)(=O)c1ccc2[nH]c(=O)oc2c1)NCc1ccccc1	3%	15%	7%	-9%	-2%	12µM*
CCOc1cccc(C(=O)Nc2ccccc2N2CCN(C(=O)C(C)C)CC2)c1	-23%	-29%	9.3µM*	-4%	-31%	13µM*
CCOC(=O)C1=C(C)NC2=C(C(=O)CC(C)(C)C2)C1c1ccc2c(c1)CCCN2C (centres undefined)	-3%	?	13µM*	-7%	14%[9.22 µM]	9%
Cc1cc2occ(CC(=O)N(C)CC(=O)Nc3ccc(F)cc3)c2cc1C	-3%	?	-7%	1%	/	16%
Cc1cc(C)n2nc(C(=O)Nc3cccc(S(=O)(=O)N(C)c4ccccc4)c3)nc2n1	-6%	?	?	-2%	-35%	?
CN(C)[C@@H]1C(=O)C(C(N)=O)=C(O)[C@]2(O)C(=O)C3=C(O)c4c(O)ccc(Cl)c4[C@](C)(O)[C@H]3C[C@@H]12	/	/	-15%[12.8 µM]	/	/	?
COc1ccc(C(=O)NNC(=O)C2CCN(S(=O)(=O)c3ccc(C)cc3)CC2)cc1	0%	6%	-25%	62%	0%	?
Cc1cccc(C)c1-n1nnnc1C1c2ccccc2C(=O)N1CCc1ccc(O)cc1 (centres undefined)	/	/	/	1%	/	/
Cc1ccccc1NC(=O)CCCC(=O)c1ccccc1	-3%	24%	?	30%	0%	?
CCOC(=O)N1CCC(NC(=O)c2oc3c(c2C)-c2[nH]ncc2CC3)CC1	2%	16%	/	10%	16%	8.3µM*
O=C(Nc1ccc(S(=O)(=O)NCc2ccccc2)cc1)C1CCCCC1	-4%	-17%	-13%	-3%	7%	12µM*
Cc1cc2nc3n(c2cc1C)CCCN3	-4%	-12%	?	-2%	-31%	22%
CCn1c(=O)[nH]c2cc(C(=O)Nc3cc(C)cc(C)c3)ccc2c1=O	-2%	?	4.7µM*	-19%	1%	30%
CN1CCN(Cc2nc3cccc4c3c([n+]2[O-])-c2ccccc2-4)CC1	/	/	/	/	-7%	/
